From PubChem BioAssay
FLuc inh – inhibitors of firefly luciferase | purified firefly luciferase, luminescence, 8 min | Potency, µM (series often up to 57.1 µM), inactives show top-dose activity change, negative = inhibition, usual class: inhibitors | P08659 | 72,000 compounds, 2.2% hits | AID 411; also: % is scaled to controls: 0 for no effect and ±100 for the full control effect; nearly all actives have a fitted effect of over 40% in size
Target sequence (P08659 whole entry, looked up): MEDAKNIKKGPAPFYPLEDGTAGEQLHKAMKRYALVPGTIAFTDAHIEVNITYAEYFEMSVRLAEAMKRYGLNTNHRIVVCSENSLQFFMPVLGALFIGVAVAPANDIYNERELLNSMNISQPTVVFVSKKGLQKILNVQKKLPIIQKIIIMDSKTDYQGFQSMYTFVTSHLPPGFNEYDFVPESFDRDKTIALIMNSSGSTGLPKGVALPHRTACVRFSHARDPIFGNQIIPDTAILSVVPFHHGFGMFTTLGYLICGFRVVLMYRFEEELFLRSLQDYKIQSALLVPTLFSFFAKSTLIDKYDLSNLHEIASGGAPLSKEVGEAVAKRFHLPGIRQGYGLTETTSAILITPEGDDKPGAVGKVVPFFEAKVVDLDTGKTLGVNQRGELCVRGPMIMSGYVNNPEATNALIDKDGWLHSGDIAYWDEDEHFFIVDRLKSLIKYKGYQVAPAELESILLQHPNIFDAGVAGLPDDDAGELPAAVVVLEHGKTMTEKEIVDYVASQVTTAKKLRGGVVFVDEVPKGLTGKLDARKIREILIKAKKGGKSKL
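Titration-based qHTS; buffer 50 mM imidazole pH 7.2, 50 mM KCl, 7 mM MgCl2, 10 uM ATP, 0.01% Tween 20, 0.05% BSA; luciferase/luciferin detector mix added after compound; 8 min, ambient; luminescence.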
IkB signaling – IkB pathway inhibition in ABC-DLBCL cells. ABC-DLBCL IkBa-CBG/CBR dual luciferase ratio, 4 h; response scale: scaled: untreated 0%, proteasome inhibitor 100%. Potency, µM (series often up to 57.1 µM), without a hit: top-dose IkBa stabilization activation. 110,000 compounds, 0.04% hits; active = well fitted curve in the direction sought with a large enough effect in the signal ratio, not every such curve was filed as active; inconclusive = small, poorly fitted or top-dose-only effect, or a change in a side signal; the % refers to the signal ratio;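 also: the direction sought is a rising ratio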
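In this assay, an IκBα–CBG68 fusion accumulates when IKK-driven degradation is blocked; native CBR normalizes for cell number. OCI-Ly3 cells were treated 4 h with compound and doxycycline, then green and red light read after Chroma-Glo addition.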
p53ts 39C kill – p53ts cell cytotoxicity, nonpermissive temperature; H1299-p53A138V viability at 39C, ATP luminescence, 24 h; Potency, µM (top dose mostly 46.1 µM), for the others: at the highest dose activity change, negative = cell killing, hits mostly cytotoxic; 130,000 compounds, 1.5% hits; AID 902; also: % is scaled to controls: 0 for no effect and ±100 for the full control effect; nearly all actives have a fitted effect of over 55% in size
Peg3 imprint – inducers of genomic imprint erasure in mouse ES cells; Potency, µM (highest dose often 60.7 µM), without a hit: at the top dose activity change, positive = activation, actives largely listed as activators; 110,000 compounds, 0.02% hits; mouse ES Peg3-LacZ reporter, beta-gal luminescence, 40 h
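Each well holds 300 Peg3LacZ-Neo (maternal) female ES cells incubated 40 h at 37C, 5% CO2. LacZ is measured by BetaGlo luminescence, with AC50 and maximum efficacy derived from dose-response curves.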
p53ts 32C kill – p53ts cell cytotoxicity, permissive temperature; H1299-p53A138V at 32C, ATP luminescence viability, 24 h; Potency, µM (doses to about 46.1 µM), inactives show at the highest dose activity change, negative = cytotoxicity, hits mostly cytotoxic; 130,000 compounds, 0.93% hits; AID 924;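 also: 0% = DMSO and -100% = full killing by reference compound; nearly all actives have a fitted effect of over 55% in size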
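Cells: H1299 p53ts (A138V), 600/well, pre-incubated 16–30 h at 37C. Cpd up to 46 uM, 24 h, 32C. Readout: ATPlite luminescence, 20 min RT. Normalization: DMSO vs tamoxifen 100 uM. AC50 by Hill equation.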
Numbers without * were called inactive; ? = inconclusive; / = no result shown; [ ] = remark or other dose. This is a sample that favours compounds with a hit; in the whole collection about 2.4% have one here. Unless noted, calls follow the shape of the dose curve; as a rule, active = well fitted curve in the direction sought with a large enough effect; inconclusive = small, poorly fitted or top-dose-only effect, or another doubt; inactive = no such curve, though single readings can be large; an effect the other way counts as inactive or inconclusive. Potency is read from the fitted curve at half-maximal effect.

SMILES	FLuc inh	IkB signaling	p53ts 39C kill	Peg3 imprint	p53ts 32C kill
Cc1nc2cc(-c3ccccc3)ccc2o1	16µM*	2%	-4%	-3%	-1%
Brc1ccccc1-c1nnc(-c2cccnc2)o1	?	4%	?	-45%	?
Cc1ccc(NC(=O)Cn2ncn3c(cc4ccccc43)c2=O)cc1C	/	0%	-10%	15%[10.9 µM]	5%
O=C(CN1C(=O)c2ccccc2C1=O)N1CCN(c2ccccn2)CC1	3%	2%	2%	6%	6%
CCn1ccc(C(=O)Oc2ccc(C(C)C)cc2)n1	13µM*	0%	7%	-8%	0%
COC(=O)c1c(NC(=O)c2ccoc2C)sc2c1CCC2	1%	0%	6%	-1%	0%
Cc1ccc(NC(=O)N2CCC(c3ccccc3)C2)cc1C (stereo not given)	/	21%	13µM*	-12%[10.9 µM]	?
COc1ccc(NC(=O)c2c(NCc3ccc(C)o3)sc3c2CCC(C)C3)c(OC)c1 (stereo not given)	/	?	20µM*	-24%[10.9 µM]	?
COC(=O)c1c(SCC(=O)Nc2ccccc2OC)[nH]c2ccccc2c1=O	/	?	?	7%[10.9 µM]	-24%
COc1ccc(-c2cn3c(n2)sc2cc(C(=O)NCc4ccccc4)ccc23)cc1	/	?	?	-9%[10.9 µM]	-7%
CN(C)S(=O)(=O)c1cccc(C(=O)NCCc2ccccc2)c1	13µM*	2%	?	-17%	?
Oc1cccc2ccc(Nc3ccccn3)nc12	/	/	10µM*	/	16µM*
Cc1ccc(Nc2ccccc2)cc1	/	/	4%	/	-13%
Cc1cc2n(n1)CCC(=O)N2Cc1ccc(C(=O)Nc2ccc(F)cc2F)cc1	/	5%	-16%	7%[10.9 µM]	1%
CC1CCN(c2nc3ccc(C(=O)O)cc3s2)CC1	/	/	?	/	10µM*
Cc1cccc(C)c1NC(=O)C(=O)NCC(c1ccc2c(c1)OCO2)N1CCOCC1 (stereo not given)	/	0%	-20%	-9%[10.9 µM]	16%
COc1ccc(OC)c(NC(=O)c2cnn(-c3ccc(C)cc3)c2C2CCNCC2)c1	/	3%	-1%	-10%[10.9 µM]	5%
CC(C)c1cc(C(=O)Nc2ccc3c(c2)OCO3)no1	7.9µM*	?	?	-58%	16µM*
c1ccc2sc(-c3ccc4c(c3)OCO4)nc2c1	1.6µM*	?	7.9µM*	-94%	16µM*
O=C(O)c1cc(-c2ccc(C(F)(F)F)cc2)nc2n[nH]c(-c3ccccc3)c12	/	0%	10µM*	-8%[10.9 µM]	?
CC1CCN(S(=O)(=O)c2ccc3c(c2)CCN3C(=O)Nc2ccccc2Br)CC1	/	0%	-15%	-10%[10.9 µM]	5%
CCCOc1ccccc1C(=O)N1CCCCC1CCN1CCCCC1 (stereo not given)	/	1%	22µM*	-10%[10.9 µM]	-3%
COc1ccc2c(c1)sc1nc(-c3ccccc3)cn12	0.063µM*	?	1.3µM*	-93%	0.63µM*
COc1ccc(OCC(=O)Nc2ccc3c(c2)nc(CCN2CCOCC2)n3C)cc1	25µM*	11%	?	-4%	?
COc1ccccc1NC(=O)N1CCN(c2nnc(C)c3c(C)n(-c4ccc(Cl)cc4)nc23)CC1	/	0%	-13%	-15%[10.9 µM]	2%
SMILES	FLuc inh	IkB signaling	p53ts 39C kill	Peg3 imprint	p53ts 32C kill
Cc1oc(-c2ccc(Cl)cc2)nc1CSc1nc2ncccc2[nH]1	/	/	/	/	9%
CC(C)CC(=O)Nc1cccc(-c2cn3cccnc3n2)c1	/	-1%	?	8%[10.9 µM]	?
Cn1c(=O)oc2cc(S(=O)(=O)NC(Cc3ccccc3)C(=O)Nc3ccc(F)c(Cl)c3)ccc21 (stereo not given)	/	?	-17%	-3%[10.9 µM]	1%
CCc1ccc(S(=O)(=O)Nc2cccc(-c3ccc(N4CCCCC4)nn3)c2)s1	/	-2%	16µM*	-15%[10.9 µM]	13µM*
O=C(O)CCn1cnc2onc(-c3ccccc3Cl)c2c1=O	/	0%	6%	-12%[10.9 µM]	3%
CSc1cccc(NC(=O)N2CCN(S(=O)(=O)c3ccc4c(ccn4C)c3)CC2)c1	/	2%	-16%	-5%[10.9 µM]	17%
Clc1ccc(-c2cn3c(n2)CCC3)cc1	13µM*	/	/	/	/
CN(c1nnc(NC(=O)Nc2ccccc2C(F)(F)F)s1)C1CCCCC1	/	-2%	9%	-7%[10.9 µM]	-3%
CCCC(=O)Nc1nc2ccc(OCC)cc2s1	13µM*	2%	-15%	-30%	-24%
COc1ccc(CNc2ncnc3c2cnn3-c2ccc(Cl)cc2)cc1	/	-2%	7%	21%[10.9 µM]	5%
COc1ccc(NC(=O)Nc2nnc(C)s2)cc1	/	-1%	?	-14%[10.9 µM]	-8%
Oc1c(CN2CCCCC2)cc(Br)c2cccnc12	-1%	?	10µM*	-27%	-23%
Cc1occc1C(=O)Nc1ccc2ccccc2c1	20µM*	?	-24%	-81%	?
COc1ccc(N(Cc2ccccc2)C(=O)c2nc(SC)ncc2Cl)cc1	/	?	-14%	-12%[10.9 µM]	3%
Cc1cccn2cc(CNc3ccccc3)nc12	-18%	2%	-6%	-36%	2%
CCSc1ncc(Cl)c(C(=O)Nc2c(C(=O)Nc3cccc(C)c3)oc3ccccc23)n1	/	-1%	-1%	-4%[10.9 µM]	-2%
CCOc1ccc(C(=O)Nc2nnn(CC)n2)cc1	25µM*	-2%	13µM*	-80%	10µM*
COc1ccc(-c2cc(C(=O)NCCc3ccccc3)c3c(-c4ccc(Cl)cc4)[nH]nc3n2)cc1	/	4%	13µM*	-27%[10.9 µM]	13µM*
O=S(=O)(c1ccccc1)c1nc(-c2ccc(F)cc2)oc1NCc1ccccc1	/	-2%	-8%	-7%[10.9 µM]	7%
Oc1ccc(O)cc1	-5%	2%	12%	10µM*	-2%
CN(C)CCNC(=O)C1CCN(Cc2cc3ccccc3n2Cc2ccccc2)CC1	/	-2%	13µM*	-9%[10.9 µM]	?
O=C(Nc1ccc2nc(-c3ccc(Br)o3)[nH]c2c1)c1ccco1	10µM*	?	?	-27%	?
COc1cc(Cl)c(C)cc1NC(=O)c1ccc2c(Cl)c3c(nc2c1)CCC3	/	0%	-11%	?	-10%
CCOC(=O)C1CCN(C(=O)c2cc3cc4cc(OC)ccc4nc3o2)CC1	-5%	?	-13%	-3%	-9%
CCN(CC)c1ccc(-c2nc(-c3ccccc3C)no2)cc1[N+](=O)[O-]	/	0%	7%	-5%[10.9 µM]	-9%
Cc1cccc(-c2nc(Cn3c(SCc4cccc(C(F)(F)F)c4)nc4ccncc43)c(C)o2)c1	/	-2%	10µM*	6%[10.9 µM]	-7%
